Compound activity deposited in PubChem BioAssay by Broad Institute.
Sampled rows, rich in hits. Any-hit rate of the full collection: about 3.1%.
C2C12 statin: protects C2C12 myotubes from simvastatin toxicity; ATP luminescence, 48 h; scaled: DMSO 0, geranylgeraniol control 100; rescue of ATP level, % at 7.49 µM; 330,000 tested, 0.78% active; AID 602340;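 active = mean ATP rescue above about 67%, or every replicate alone reaching that limit, limit read from the data, passing the limit was not always enough; inconclusive = no clear call, values can overlap the other calls; inactive = mean under the limit and some replicate under it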;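 note: myotubes were challenged with 10 µM simvastatin during compound exposure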
Rtt109 HAT inh: blocks Candida albicans Rtt109/Vps75 acetyltransferase activity; 330,000 tested, 0.16% active; purified Rtt109/Vps75, ThioGlo CoA-SH fluorescence, 4 h; Q5AAJ8; inhibition, % at 34.9 µM;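 active = inhibition of at least 50% in every replicate; inconclusive = best replicate reaches 50% inhibition but some replicates fall short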
Target sequence (Q5AAJ8 whole entry, looked up): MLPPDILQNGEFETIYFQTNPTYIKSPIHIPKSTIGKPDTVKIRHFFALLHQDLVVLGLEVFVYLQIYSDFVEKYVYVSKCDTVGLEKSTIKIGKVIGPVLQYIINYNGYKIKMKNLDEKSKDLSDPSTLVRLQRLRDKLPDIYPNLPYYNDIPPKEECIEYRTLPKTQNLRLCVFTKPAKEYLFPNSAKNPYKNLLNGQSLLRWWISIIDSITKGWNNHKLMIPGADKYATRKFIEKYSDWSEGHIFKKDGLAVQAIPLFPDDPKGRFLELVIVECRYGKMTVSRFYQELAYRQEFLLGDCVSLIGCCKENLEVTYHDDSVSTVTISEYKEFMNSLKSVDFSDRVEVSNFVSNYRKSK
MITF act: increases MITF-driven TRPM1 promoter luciferase signal; SK-MEL-5 TRPM1-promoter luciferase, 24 h; % of positive control, neutral wells = 0; activation, % at 12.5 µM; 300,000 tested, 0.75% active; AID 588334;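 active = mean activation of at least 80% with every replicate also reaching 80%; inconclusive = mean reaches 80% but some replicate falls short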;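 note: 0% = neutral control wells and 100% = parthenolide positive control wells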
Wnt act: activators of Wnt/beta-catenin signaling. Wnt/beta-catenin reporter cell assay, activator, plate reader. activation, % at 9.35 µM. 300,000 tested, 1.2% active; in the data active = activation above about 30%, passing the limit was not always enough; inconclusive = no clear call, values can overlap the other calls;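 note: 0% = neutral control wells and 100% = positive control wells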
esBAF inh: blocks esBAF chromatin remodeling in mouse ES cells; Bmi1-luciferase knock-in reporter, 24 h; 100% = twice the neutral-well signal; reporter increase, % at 12.5 µM; 350,000 tested, 2% active; in the data active = activation above about 40%; inconclusive = no clear call, values can overlap the other calls;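 note: 0% = median of the plate's neutral control wells and 100% = double that signal; a rise in the Bmi1 reporter signal indicates esBAF inhibition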
An asterisk follows results filed as active; ? = inconclusive; · = not tested or not shown; ! = a repeat was not active.

SMILES	C2C12 statin	Rtt109 HAT inh	MITF act	Wnt act	esBAF inh
C=CCNC(=S)NNC(=O)COc1ccc2cc(Br)ccc2c1	26	14	75	10	41*
CC(=O)c1sc(Nc2nc3cc4c(cc3s2)OCO4)nc1C	·	-5	3	?	·
Cc1oc(C(C)(C)C)cc1C(=O)Nc1ccc(C(=O)O)cc1	-32	-11	68	·	76*
Cc1cccc(-n2c(C)nc3cc(C(=O)N4CCOCC4)ccc32)c1	4	-2	5	0	24
CC(C)(C)c1cc(C(=O)NNC(=O)c2ccc(C(F)(F)F)cc2)no1	-6	-6	5	49*	3
Cc1cc(NC(=O)c2ccccc2)ncc1NC(=O)c1ccco1	·	0	32	38*	·
COc1ccc(C(=O)Nc2ccc3c(c2)OC[C@@H](C)N(Cc2cocn2)C[C@@H](C)[C@@H](OC)CN(C)C3=O)cc1	11	·	·	·	3
Cc1ccc(-c2cc(=O)c3ccccc3[nH]2)cc1	1	-2	-2	12	3
CO[C@H]1CN(C)C(=O)c2cc(NC(=O)C3CC3)ccc2OC[C@@H](C)N(C(=O)c2cccnc2)C[C@@H]1C	-4	·	·	·	3
C[C@H]1CN([C@@H](C)CO)C(=O)c2cc(NC(=O)CCC(F)(F)F)ccc2O[C@@H]1CN(C)C(=O)NC1CCCCC1	6	·	·	·	-9
CC(=O)N(c1nnc(-c2cccc(C)c2)s1)C1CCCC1	12	17	·	9	52*
Cc1ccc(NC(=O)C2CCCN(c3nccc(C)n3)C2)c(C)c1 (configuration not stated)	6	-1	-9	-1	5
Cc1cc(NC(=O)c2ccc(-c3ccccc3F)o2)no1	·	1	41	25	·
CCNc1nc2nonc2nc1NCC	14	-10	8	-4	-7
CCn1cc(C2=NC(C(C)C)CO2)c2ccccc21 (configuration not stated)	-17	-7	-1	6	2
CCn1c(SCC(=O)NCc2cccs2)nnc1-c1ccco1	105*	0	17	·	-1
CCOC(=O)c1ccccc1NC1c2ccccc2C(=O)N1c1cc(C)ccn1 (configuration not stated)	-8	-24	·	-4	-6
O=C(CSc1nnc(-c2ccccc2)n1-c1ccccc1)c1cccs1	5	3	5	-4	-2
CCCSCCCNC(=O)c1ccc(NC(=O)C2=CSCCO2)cc1	3	-1	8	0	55*
O=C(C[C@@H]1CC[C@H](NC(=O)c2ccccc2)[C@@H](CO)O1)NCc1ccncn1	-1	·	·	·	0
Cc1ccc(-n2nc(-c3ccccc3)cc2Nc2ccccc2N)cc1	·	3	11	-7	·
Cc1ccc(S(=O)(=O)N(C)Cc2ccc(-c3nnco3)cc2)cc1	108*	-16	3	0	2
C[C@H]1CN([C@@H](C)CO)S(=O)(=O)c2ccc(-c3ccncc3)cc2O[C@H]1CN(C)Cc1ccncc1	-3	·	·	·	·
CC(=O)NC(c1cccc(F)c1)c1nc(-c2cc3ccccc3o2)cs1 (configuration not stated)	6	·	·	-1	1
CS(=O)(=O)c1ccc(N)c(SSc2cc(S(C)(=O)=O)ccc2N)c1	14	182*	-2	3	2
SMILES	C2C12 statin	Rtt109 HAT inh	MITF act	Wnt act	esBAF inh
Cc1ccc(S(=O)(=O)N(C)C[C@@H]2Oc3c(NS(=O)(=O)c4cn(C)cn4)cccc3C(=O)N([C@@H](C)CO)C[C@@H]2C)cc1	-8	·	·	·	-6
O=C(NCc1cccc2ccccc12)c1cccs1	22	-1	51	22	55*
O=C1C(C=Nc2ccccc2O)=C(O)c2ccccc21	49	-4	16	36*	-78
O=S(=O)(N/N=C\C=C\c1ccccc1)c1ccc(Br)cc1	8	0	·	·	-4
CC1Cc2nc(SCC(=O)Nc3ccc4c(c3)OCCO4)n(C)c(=O)c2S1 (configuration not stated)	-29	?	-5	·	9
O=C(O)c1ccccc1C(=O)N1CCN(c2cccc(Cl)c2)CC1	84*	-7	0	1	9
O=C(C[C@H]1CC[C@H]2[C@@H](COC[C@@H](O)CN2C(=O)c2ccccc2)O1)N1CCOCC1	-8	·	·	·	4
C[C@@H]1CN([C@H](C)CO)C(=O)c2cc(-c3ccccc3)cnc2O[C@H]1CN(C)C(=O)c1cccc(F)c1	20	·	·	·	1
O=C(Nc1ccc(Cl)cc1)c1cccs1	11	10	58	26	52*
Cc1cc(C)cc(N(C(C)C(=O)NCCC2=CCCCC2)S(C)(=O)=O)c1 (configuration not stated)	93*	-11	-16	-1	6
CC1(C)CC(=O)c2sc(NC(=O)C3COc4ccccc4O3)nc2C1 (configuration not stated)	-10	-1	32	6	45*
Cc1sc2ncnc(SCC(=O)c3cccs3)c2c1C	-21	16	34	38*	60*
O=C(Nc1ccc(F)cc1Cl)c1ccc2c(=O)n3c(nc2c1)CCCCC3	·	-5	55	·	·
CCOc1cccc(C(=O)Nc2ccc3ccccc3c2)c1	-32	3	·	36*	-30
Oc1ccc(-c2csc(Nc3ccccn3)n2)c(O)c1	-1	-8	·	13	80*
COc1ccc(N/C=C/C(=O)c2ccc(Cl)cc2)cc1	·	-7	106*	·	·
CC(=O)c1ccc(OCc2cc(C(=O)NCC3CCCCO3)no2)cc1 (configuration not stated)	·	12	32	-2	·
C[C@@H]1CCCCO[C@@H](CN(C)S(=O)(=O)c2cccs2)[C@H](C)CN([C@@H](C)CO)C(=O)c2cc(NC(=O)Nc3ccc(F)cc3)ccc2O1	84*	·	·	·	3
O=C1CC(c2cccs2)c2cc3c(cc2N1)OCO3 (configuration not stated)	116*	-1	-18	-7	0
Cc1ccc2nc3sc(C(=O)N4CCOCC4)c(N)c3cc2c1	·	-22	·	9	-77
Cc1ccsc1/C=N/Nc1ncnc2nc[nH]c12	·	17	58	15	·
COc1cccc(-c2nnn(CC(C)=O)n2)c1	·	9	82*	·	·
Cc1ccc(NC(=O)c2cc(F)c(F)cc2Cl)nc1	?	5	?	16	44*
Nc1ccc2c3c(cccc13)-c1ccccc1-2	126*	12	7	-2	·
CCn1c(C(=O)NC2CCC(C)CC2)cc2sccc21 (configuration not stated)	0	-1	92*	16	52*
O=C(CCSc1ccc(Cl)cc1)N1CCN(c2ccc(O)cc2)CC1	·	27	36	20	·
COc1ccc(N(C(=O)c2ccc(S(=O)(=O)N3CCCC3)cc2)C2C=CS(=O)(=O)C2)cc1 (configuration not stated)	-3	-4	-10	40*	6
N/C(=N\N=C\c1cccc(O)c1)c1nonc1N	-4	-3	7	14	-7
